Bioassay records from PubChem BioAssay.
MBD2 inh: inhibitors of human MBD2 binding to methylated oligonucleotide; Q9UBB5; TR-FRET; inhibition, % at 4.4 µM; actives 0.31% (n = 370,000); in the data active = inhibition above about 13%
rCAG binder: molecules binding r(CAG) RNA repeats; inhibition, % at 3 µM; actives 1.3% (n = 370,000); r(CAG) RNA repeat, TO-PRO-1 dye displacement fluorescence; AID 651821;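 active = inhibition above the plate cutoff, the mean of all test compounds on that plate plus 3 SD, cut at about 35% in these data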;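 also: higher means more dye released from RNA so lower well fluorescence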
PG9 Ab binder: small molecules binding HIV-1 gp120 antibody PG9 | TR-FRET gp120-PG9 antibody binding | inhibition, % at 6.7 µM | actives 0.43% (n = 360,000) | AID 624416; in the data active = inhibition above about 8.5%
UHRF1 MBD2 ctr: UHRF1 methyl-DNA binding inhibition. Q96T88. UHRF1 binding to methylated oligo, TR-FRET. inhibition, % at 4.4 µM. actives 0.75% (n = 370,000); in the data active = inhibition above about 21%;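 also: UHRF1 SRA domain binding a hemimethylated CpG hairpin DNA probe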
Target sequence (Q96T88 whole entry, looked up, the tested form may be a part): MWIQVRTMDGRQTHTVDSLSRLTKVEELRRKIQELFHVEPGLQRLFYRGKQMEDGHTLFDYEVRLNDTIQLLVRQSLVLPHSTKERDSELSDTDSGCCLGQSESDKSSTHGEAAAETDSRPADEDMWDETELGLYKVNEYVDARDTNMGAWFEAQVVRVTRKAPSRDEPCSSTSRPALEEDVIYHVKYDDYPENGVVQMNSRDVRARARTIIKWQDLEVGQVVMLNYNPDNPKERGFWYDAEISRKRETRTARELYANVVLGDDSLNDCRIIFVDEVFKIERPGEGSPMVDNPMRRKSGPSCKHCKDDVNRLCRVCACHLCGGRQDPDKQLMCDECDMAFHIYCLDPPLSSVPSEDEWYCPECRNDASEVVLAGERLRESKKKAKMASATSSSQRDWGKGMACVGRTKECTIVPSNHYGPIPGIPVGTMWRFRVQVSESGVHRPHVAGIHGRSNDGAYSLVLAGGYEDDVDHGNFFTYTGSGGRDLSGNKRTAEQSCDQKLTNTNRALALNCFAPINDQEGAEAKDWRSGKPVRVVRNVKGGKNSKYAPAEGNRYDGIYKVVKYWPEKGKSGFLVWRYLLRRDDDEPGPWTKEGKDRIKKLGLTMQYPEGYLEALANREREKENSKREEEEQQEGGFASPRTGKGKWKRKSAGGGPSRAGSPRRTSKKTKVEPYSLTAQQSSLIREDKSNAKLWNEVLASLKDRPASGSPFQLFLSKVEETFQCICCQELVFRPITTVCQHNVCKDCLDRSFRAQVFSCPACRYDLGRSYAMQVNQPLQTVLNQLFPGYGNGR
DNMT1 inh: inhibitors of human DNMT1. inhibition (reported as % activation of signal), % at 10 µM. actives 0.83% (n = 360,000). P26358. DNMT1 molecular beacon, Hinp1I cleavage, fluorescence. AID 588458; in the data active = inhibition above about 50%
LEDGF integ inh: blocks HIV-1 LEDGF/p75-dependent DNA integration. actives 0.64% (n = 370,000). inhibition, % at 3.7 µM. TR-FRET IN-LEDGF/p75 DNA integration, Eu/Cy5. AID 743269;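 active = inhibition above the screen-wide mean plus 3 SD, cut at about 13% in these data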;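 also: signal is the Cy5 over europium emission ratio at 671 and 618 nm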
rCAG bind conf: r(CAG) RNA repeat binding, confirmation | TO-PRO-1 dye displacement fluorescence | inhibition, % at 3 µM | AID 652065 | actives 70% (n = 4,300) | shares compounds with rCAG binder;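 active = inhibition above a per-plate cutoff, the mean inhibition of sample wells plus 3 SD, cut at about 35% in these data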;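 also: loss of TO-PRO-1 fluorescence as compound displaces dye from 1x1 AA loop RNA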
dCAG dye counter: disrupts DNA CAG TO-PRO-1 complex, flagging rCAG hits | shares compounds with rCAG binder | d(CAG) DNA oligo TO-PRO-1 dye displacement, fluorescence | inhibition, % at 3 µM | actives 94% (n = 4,300) | AID 652068;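 active = inhibition above its plate's cutoff, the mean test-well inhibition plus 3 SD, cut at about 4.8% in these data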;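 also: hits displace the dye from DNA and so lower well fluorescence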
DNA CAG DR: DNA CAG dye complex inhibition, dose response counter-screen. shares compounds with rCAG binder. IC50, µM. actives 20% (n = 250). DNA CAG/GTC duplex TO-PRO-1 dye displacement fluorescence; in the data active = IC50 below about 10 µM
A number is an active result; n = inactive; x = not tested or not shown. In the library only some 3.5% were active in any assay of this set; here they are far more common.

SMILES	MBD2 inh	rCAG binder	PG9 Ab binder	UHRF1 MBD2 ctr	DNMT1 inh	LEDGF integ inh	rCAG bind conf	dCAG dye counter	others
CC(=O)N1CCC(C(=O)N2c3ccccc3N=C(c3ccc(C(F)(F)F)cc3)C2C(=O)NC2CCCC2)CC1 (stereo unspecified)	n	n	n	n	x	n	x	x
CC(=O)c1sc(-c2ccccc2)cc1NS(=O)(=O)c1ccccc1	n	83	n	n	n	n	n	n
O=C(COC(=O)C12CC3CC(CC(C3)C1)C2)Nc1nccs1	n	n	n	n	n	n	x	x
CN(C)c1ccc(N=Nc2ccc(S(=O)(=O)O)cc2)c2ccccc12	n	76.9	n	n	n	n	58.7	23.7
COc1cc2ccccc2cc1C(=O)NC(=S)Nc1cccc(C(=O)O)c1	n	38.6	n	n	n	n	69.3	34.1
COC(=O)CNC(c1ccccc1)c1cc(C)ccc1NS(=O)(=O)c1ccc(C)cc1 (stereo unspecified)	n	n	n	n	n	n	x	x
CCOc1ccc(/C=N/n2c(-c3n[nH]c4c3CCC4)n[nH]c2=S)cc1	n	n	x	n	x	n	x	x
CC(=O)CSc1nsc(SCC(C)=O)c1C#N	n	35	n	n	n	n	38	18
CCCCOC(=O)Nc1ccc(S(=O)(=O)Nc2ccc([N+](=O)[O-])cc2)cc1	n	51	n	n	n	n	n	9.9
COc1ccc(-c2cc(C)nc(SCc3cccc(C(=O)O)c3)n2)cc1	n	47	n	n	n	n	49	9.7	DNA CAG DR=n
O=C(Nc1cc(-c2ccccc2)sc1C(=O)O)c1cccc(F)c1	n	73	n	n	n	n	70	33	DNA CAG DR=4
COc1cc(NS(=O)(=O)c2ccc(N/C=C(\C#N)c3nc4ccccc4o3)cc2)nc(OC)n1	n	68.5	n	n	n	n	67.3	31.1
CCCC(=O)Nc1sc(-c2ccccc2)c(-c2ccccc2)c1C(=O)O	n	41	n	n	n	n	n	n
COc1ccccc1N1CCN(C(=O)COc2cccc3ccccc23)CC1	n	n	n	n	n	n	x	x
N#CC(=C(O)CN1CCN(c2ccccc2F)CC1)c1nc(-c2ccccc2)cs1	n	51	n	n	n	n	51	18
COc1cccc(/C=C/C(=O)c2ccc(NS(=O)(=O)c3ccc(C)cc3)cc2)c1	n	35	n	n	n	n	62	21
O=C(Nc1ccccc1F)C1COc2ccccc2O1 (stereo unspecified)	n	n	n	n	n	n	x	x
COc1ccc(C=C2NC(=S)NC2=O)cc1	n	n	n	n	n	n	x	x
CCCn1nc(NS(C)(=O)=O)c2cc3cccc(C)c3nc21	n	n	n	n	n	n	x	x
CCC(C)NC(=O)c1ccc(N2CC3CC(C2)c2cccc(=O)n2C3)c(NC(=O)c2ccc(Br)o2)c1 (stereo unspecified)	n	n	n	n	n	n	x	x
NC1=NC(=O)/C(=C/c2cn(Cc3ccccc3)c3ccccc23)S1	n	44.5	n	n	n	n	n	11.4
Cc1ccccc1N=C1NC(=O)/C(=C/c2cccn2-c2cccc(C(=O)O)c2)S1	n	n	n	n	x	n	x	x
S=C(NCc1cccc(Cl)c1)OC1CCC12CCC(c1ccccc1)CC2 (stereo unspecified)	n	n	x	n	x	n	x	x
Cc1ccc(C)c(S(=O)(=O)/N=C2\C=C(NS(=O)(=O)c3ccccc3)C(=O)c3ccccc32)c1	n	67.5	n	n	n	n	90.1	68.7
NS(=O)(=O)c1ccc2nc(NC(=O)Nc3ccc(F)cc3)sc2c1	n	57	n	n	n	n	n	24
SMILES	MBD2 inh	rCAG binder	PG9 Ab binder	UHRF1 MBD2 ctr	DNMT1 inh	LEDGF integ inh	rCAG bind conf	dCAG dye counter	others
COc1ccccc1N(CC(=O)N/N=C/c1ccc(C(=O)O)cc1)S(=O)(=O)c1ccc(C)cc1	n	n	n	n	n	n	x	x
C=CCn1c(SCc2ccc(Br)cc2F)nc2cc(C(=O)O)ccc2c1=O	n	56.7	n	n	n	n	60.5	21.9
CC(C)(C)c1cc(NC(=O)C2(C)CCN2C(=O)C2(c3ccccc3)CC2)no1 (stereo unspecified)	n	n	n	n	n	n	x	x
COc1cccc(NC(=S)N2CCN(S(C)(=O)=O)CC2)c1	n	n	n	n	n	n	x	x
O=C(Nc1ccc(C(=O)O)cc1)/C(=C/c1ccc2c(c1)OCO2)NC(=O)c1cccc(Br)c1	n	50.2	n	n	n	n	40.9	10.1
CC(C)CCN1CCC(CN2C(=S)NC[C@@H]2Cc2ccccc2)CC1	n	n	n	n	n	n	x	x
COc1cc(/C=C(\C#N)C(=O)NC2CCCCC2)ccc1OCc1ccc(C(=O)O)cc1	n	40	n	n	n	n	38	9.2
O=C(c1cc(O)c(O)c([N+](=O)[O-])c1)c1ccccc1F	n	35	n	n	n	n	35	6.4
COc1ccc2[nH]c(C(=O)O)c(NS(=O)(=O)c3ccc(C)cc3C)c2c1	n	48.8	n	n	n	n	n	4.9
COc1cccc2sc(Nc3nc(-c4ccncc4)cs3)nc12	n	38.3	n	n	n	n	n	13.8
CC(C)CSC1=NSC2=NC(=O)/C(=C\c3ccccc3)C(=N)N12	n	76	n	n	n	n	39	9.9
CCOc1ccc(-n2c(C)cc(/C=C3/C(=N)N4C(=NC3=O)SN=C4S(C)(=O)=O)c2C)cc1	n	n	n	n	n	n	x	x
COc1cc(CN2C[C@@H](CO)O[C@@H](n3cnc4c(NC5CCCC5)ncnc43)C2)cc(OC)c1OC	n	n	n	n	n	n	x	x
c1coc(-c2nc(N=C3N=c4ccccc4=N3)[nH]c2-c2ccco2)c1	n	39.2	n	n	n	n	n	18.8
